hgDAF12 agonist – H. glycines DAF-12 receptor agonists, primary screen, cell-based, luminescence, HEK293, GAL4 fusion, UAS-luciferase; activation, % at 6.8 µM; Nuclear hormone receptor DAF-12 (Heterodera glycines), GAL4 fusion; actives 1.8% (n = 370,000); HEK293 GAL4-hgDAF12 UAS-luciferase reporter, agonist luminescence; normalized to butyrate control;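 active means activation above a cutoff set at the mean of all screened compounds plus 3 SD, cut at about 10% in these data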
hcDAF12 agonist – H. contortus DAF-12 nuclear receptor activators, primary screen, cell-based, luminescence, HEK293, lit1-tk-luc reporter | activation, % at 6.8 µM | HEK293 hcDAF-12 lit1-tk-luc reporter; 0% DMSO, 100% Δ7-dafachronic acid | AID 652067, 2013 | actives 1.4% (n = 370,000);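 active means activation above the mean of all tested compounds plus 3 SD, cut at about 5.5% in these data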
DAX1 inh-1 – DAX1 (NR0B1) inhibitors on StAR promoter, primary screen, cell-based, luminescence, SF-1 (NR5A1), full-length DAX-1; HEK293T StAR-luciferase reporter, SF-1/DAX-1 repression relief; inhibition, % at 6.8 µM; actives 1.1% (n = 370,000);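 active means inhibition above the mean over all tested compounds plus 3 SD, cut at about 3.6% in these data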;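 further: higher inhibition means more luminescence from relief of DAX-1 repression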
ssDAF12 agonist – S. stercoralis DAF-12 nuclear receptor activators, primary screen, cell-based, luminescence, HEK293, GRIP1 co-expression, lit1-tk-luc; Nuclear hormone receptor DAF-12 (Strongyloides stercoralis); HEK293 ssDAF-12/GRIP1 lit1-tk-luc reporter; % of 3 µM dafachronic acid response; activation, % at 6.8 µM; actives 1% (n = 370,000); AID 652126, 2013;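 active means activation above the mean over all tested compounds plus 3 SD, cut at about 0.9% in these data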
Rev-erbA mod – modulators of Rev-erb alpha DNA binding, primary screen, biochemical, FITC-DNA, fluorescence polarization, uHTS | Nuclear receptor subfamily 1 group D member 1 (Homo sapiens), P20393 | Rev-erbα–FITC-DNA binding, 90 min | activity, % at 10 µM | actives 0.79% (n = 370,000) | AID 1259318, 2017;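 active means activity above about 14%, limit read from the data; passing the limit was not always enough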
DAX1 inh-2 – DAX1 (NR0B1) inhibitors, primary screen, cell-based, HEK293, Gal4-DAX1, luciferase luminescence. Nuclear receptor subfamily 0 group B member 1 (Homo sapiens), P51843. HEK293 Gal4-DAX1 luciferase reporter. inhibition, % at 6.75 µM. actives 0.99% (n = 340,000). AID 504766, 2011;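 active means inhibition above the mean over all tested compounds plus 3 SD, cut at about 4.2% in these data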;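 further: inhibition shows as a rise in luminescence from relieved DAX1 repression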
Target sequence (P51843 207-470 limits assumed): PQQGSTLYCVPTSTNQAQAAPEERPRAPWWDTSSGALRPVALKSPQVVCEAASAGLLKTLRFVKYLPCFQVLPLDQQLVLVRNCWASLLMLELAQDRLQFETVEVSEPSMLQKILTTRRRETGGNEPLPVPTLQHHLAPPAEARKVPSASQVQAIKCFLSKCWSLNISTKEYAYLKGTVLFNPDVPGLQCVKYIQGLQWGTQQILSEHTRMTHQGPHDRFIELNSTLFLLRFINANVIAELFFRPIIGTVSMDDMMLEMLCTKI
Each line names hits and unclear results; the compound was inactive in the other large screens. The list is not random: actives were taken first. Their share in the collection is about 4.8%.

CC(C)(C)S(=O)(=O)N1C[C@@H]2CC(=O)C(CCO)=C2[C@H]1CCO	none (no result: DAX1 inh-2)
COc1ccccc1NC(=O)NC(N)=O	DAX1 inh-2 4.3
O=C(CSc1nnc(-c2cccc(Cl)c2)n1Cc1ccco1)c1ccc(F)cc1	none (no result: DAX1 inh-2)
N#C/C(=C/c1ccccc1)C(=O)NCc1ccccc1	none
CCn1c(SCC(=O)Nc2cccc3ccccc23)nnc1-c1cccs1	none (no result: DAX1 inh-2)
COCCC(=O)N1CCC(Oc2ccc(C(=O)NCCSC)cc2)CC1	DAX1 inh-2 6.9
CCCCNC(=O)C[C@H]1C[C@@]2(C(=O)OC)C(=C[C@H](C3CCCC3)O[C@@H]2C)N(Cc2cccc3ccccc23)C1=O	none (no result: DAX1 inh-2)
Cc1ccc(N2C(=O)c3ccccc3NC2c2ccccc2O)cc1 (stereo unspecified)	hgDAF12 agonist 11
O=C1CCC2(CCC(c3ccccc3)CC2)N1CCCO (stereo unspecified)	none (no result: DAX1 inh-2)
CC(C)CN(C[C@@H](O)[C@H](Cc1ccccc1)NC(=O)O[C@H]1CO[C@H]2OCC[C@H]21)S(=O)(=O)c1ccc(N)cc1	none (no result: hgDAF12 agonist, hcDAF12 agonist, DAX1 inh-1, ssDAF12 agonist, DAX1 inh-2)
C=CCNC(=O)Nc1ccc2c(c1)[C@@]1(CC(=O)N(CC(C)C)C1c1ccccc1)C(=O)N2C (stereo partly specified)	none (no result: DAX1 inh-2)
Cc1ccc(NC(=O)c2nc[nH]c2C(=O)NCCCNC(=O)c2[nH]cnc2C(=O)Nc2ccc(C)cc2)cc1	none (no result: hgDAF12 agonist, hcDAF12 agonist, DAX1 inh-1, ssDAF12 agonist, Rev-erbA mod)
O=C(O)c1ccc(-c2nc(-c3ccccc3)c(-c3ccccc3)[nH]2)cc1	none
O=C(c1ccccc1)c1cnc(-c2ccc(Cl)cc2)s1	hgDAF12 agonist 12.3, DAX1 inh-2 5.0
O=C1NCCNC1(c1c[nH]c2ccccc12)C(F)(F)F (stereo unspecified)	ssDAF12 agonist 1.4
Cc1cc(C)cc(NC(=O)Nc2ccc3ccccc3n2)c1	none
COc1ccccc1NC(=O)Nc1ccc2c(c1)OCCO2	hgDAF12 agonist 13, DAX1 inh-2 8.0
Nn1cnc2scc(-c3cccs3)c2c1=O	none
O=C(c1cccc(F)c1)N1CCCC(c2nc(-c3cccs3)no2)C1 (stereo unspecified)	none (no result: DAX1 inh-2)
O=C1CCC[C@H]2C[C@H](NCc3ccccc3Cl)CC[C@]23CCCN13	none (no result: DAX1 inh-1, DAX1 inh-2)
COC(=O)c1ccc(COc2ccccc2/C=N/Nc2cccc(C(=O)O)c2)cc1	none
CCCCCn1c(=O)[nH]c2cc(C(=O)NC3CCN(Cc4ccccc4)CC3)ccc2c1=O	DAX1 inh-2 6.5
Cc1noc(C)c1NC(=O)Nc1ccc2c(c1)C(=O)N([C@H](C)CO)C[C@H](C)[C@@H](CN(C)S(=O)(=O)c1ccc(Cl)cc1)OCCCC[C@@H](C)O2	DAX1 inh-2 6.1
CC(=O)c1cc(-c2ccccc2)n(CC(=O)NCc2ccccc2Cl)c1C	none (no result: DAX1 inh-2)
CC(C)CCn1c(CN2CCN(c3cccc(Cl)c3)CC2)nc2c1c(=O)n(C)c(=O)n2C	hgDAF12 agonist 13
Cc1cc(C(=O)NC(Cc2c[nH]c3ccccc23)C(=O)O)c(C)o1 (stereo unspecified)	none
Cc1cc(C(=O)CN2C(=O)NC3(CCCCC3)C2=O)c(C)n1Cc1ccco1	hgDAF12 agonist 11.3, DAX1 inh-1 4.0, ssDAF12 agonist 2.6, DAX1 inh-2 7.1
Cc1nc(-c2ccncc2)nc(NCCNc2ccc(C(F)(F)F)cn2)c1Cl	DAX1 inh-2 9.1
COc1ccc(Cn2c(=N)c(C(=O)NCC3CCCO3)cc3c(=O)n4ccccc4nc32)cc1 (stereo unspecified)	hcDAF12 agonist 5.7
CCc1ccc(N(CC(=O)Nc2ccccc2C(=O)N2CCOCC2)S(C)(=O)=O)cc1	ssDAF12 agonist 1.5
C#CCN1CC(N(C)CCOC(=O)c2ccc(F)cc2)CS1(=O)=O (stereo unspecified)	none (no result: DAX1 inh-2)
COc1cc(NC(=O)c2sc3ncn(CC(=O)N4CCCCC4)c(=O)c3c2C)cc(OC)c1OC	none
COc1ccc(O)c(/C=C(\C#N)C(=O)Nc2cccnc2)c1	none
O=C(COc1ccccc1Cl)Nc1cc(Cl)ccc1O	hcDAF12 agonist 5.7, ssDAF12 agonist 1.6, DAX1 inh-2 4.9
CCCCCN1CCCCC(NC(=O)c2cccc(C(F)(F)F)c2)C1=O (stereo unspecified)	none (no result: DAX1 inh-2)
O=S(=O)(c1ccccc1F)n1c(CN2CCOCC2)nc2ccccc21	none (no result: DAX1 inh-2)
CCCCN(CC)CCCNC(=O)c1cc2c(=O)n(CC)c3ccccc3c2s1	DAX1 inh-2 4.7
Cc1c(C)c2ccc(OCC(=O)N[C@@H](Cc3c[nH]c4ccccc34)C(=O)O)cc2oc1=O	DAX1 inh-2 6.6
Cc1nc(-c2ccccc2)cs1	none
O=C(O)CCc1ccc(S(=O)(=O)Nc2ccccc2C(=O)NCCc2ccccc2)cc1	ssDAF12 agonist 1.0
CCOC(=O)CC[C@H]1CC[C@]2(CCCN(C(=O)C3CCCC3)C2)O1	none (no result: DAX1 inh-2)
Cn1c(C(=O)NCCc2c[nH]c3ccccc23)cc2sccc21	hgDAF12 agonist 12, hcDAF12 agonist 5.9, ssDAF12 agonist 2.5
O=C(Nc1ccccc1F)c1oc2ccccc2c1NC(=O)C1CC1	none
Cn1ccnc1SCC(=O)c1ccc2ccccc2c1	hgDAF12 agonist 13
Cc1ccccc1CN1CCCCC(NC(=O)Nc2ccccc2)C1=O (stereo unspecified)	none (no result: DAX1 inh-2)
CC(=O)OCCCN1CCC2(CCCCC2)C1=O	none (no result: DAX1 inh-2)
O=[N+]([O-])c1ccc(C2=NN(c3ccccc3)C(c3ccco3)C2)cc1 (stereo unspecified)	DAX1 inh-2 6.4
CCC(C)C(=O)OC1CCC=C2C=CC(C)C(CCC3CC(O)CC(=O)O3)C21 (stereo unspecified)	none
Cc1ncoc1C(=O)N1CCc2c([nH]c3ccccc23)C1C(C)(C)C (stereo unspecified)	hcDAF12 agonist 5.6, ssDAF12 agonist 1.0
O=S(=O)(Cc1noc(-c2ccccc2Cl)n1)c1ccccn1	DAX1 inh-2 4.9
CC(C)Cn1c(Br)nc2c1c(=O)n(CCC#N)c(=O)n2C	DAX1 inh-2 4.3
COC(=O)[C@]12C[C@H](CC(=O)NCc3ccccc3)C(=O)N(Cc3cccc4ccccc34)C1=C[C@H](COCc1ccccc1)O[C@@H]2C	none (no result: DAX1 inh-2)
CCOC(=O)CSc1nc2ccccc2c(=O)n1NC(=O)c1ccccc1	hgDAF12 agonist 11.4, DAX1 inh-1 3.9, ssDAF12 agonist 1.1
O=C(OCC#CCSc1nnc(-c2cccc3ccccc23)o1)c1ccsc1	hgDAF12 agonist 11 (no result: DAX1 inh-1, DAX1 inh-2)
COc1ccc(C2=Nc3ccccc3N(C(=O)Cc3cc(OC)cc(OC)c3)C2C(=O)NC(C)(C)C)cc1 (stereo unspecified)	none (no result: DAX1 inh-2)
CCn1c(O)c(N=NC(=O)Cn2ccc(C(F)(F)F)n2)c2ccccc21	none
